# Pf Dd2 inh = P. falciparum Dd2 growth inhibitors, primary screen, SYBR Green fluorescence, single dose replicates. 72 h; active compounds read low. activity change, % at 10 µM. 2.3% of 94,000 active; in the data active means activity change below about -80%; inconclusive means no clear call, values can overlap the other calls
# C diff growth = C. difficile growth inhibitors, primary screen, HTS; 0.25% of 86,000 active; Clostridium difficile clinical isolate growth, OD600, 24 h; active compounds read low; growth activity, negative = inhibition, % at 16 µg/mL (by protocol);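 active means mean growth activity at or below -80% and every replicate also at or below -80%; inconclusive means mean at or below -80% but some replicate above -80%; inactive means mean growth activity above -80%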;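 further: 0% = DMSO wells and -100% = levofloxacin 16 µg/mL wells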
# T cruzi growth-1 = T. cruzi intracellular proliferation inhibitors, primary screen, cell-based, beta-gal Tulahuen parasites, NIH3T3 host, luminescence. T. cruzi beta-gal in NIH3T3, GalScreen luminescence, 90 h. inhibition, % at 8.34 µM. 5.9% of 77,000 active;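 active means mean inhibition above about 93%, with at least 55% of replicates each passing it, limit read from the data, passing the limit was not always enough; inconclusive means only one of those two conditions holds; inactive means neither condition holds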
# T cruzi growth-2 = T. cruzi intracellular proliferation inhibitors, confirmation, cell-based, NIH3T3 host, beta-gal parasite, luminescence, cherry-pick | shares compounds with T cruzi growth-1 | T. cruzi beta-gal in NIH3T3, GalScreen luminescence, 90 h | inhibition, % at 8.35 µM | 72% of 5,600 active;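 active means mean replicate inhibition above about 95% and at least 55% of replicates individually reaching it, limit read from the data; inconclusive means only one of the two criteria is met; inactive means neither criterion is met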
# T cruzi growth-3 = inhibitors of intracellular T. cruzi replication, confirmation, NIH3T3 host cells, beta-gal parasites, cherry-pick, set 2. T. cruzi beta-gal in NIH3T3, GalScreen luminescence, 90 h. AID 651740, 2012. 21% of 5,600 active. shares compounds with T cruzi growth-1. inhibition, % at 2.09 µM;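 active means mean inhibition above about 95%, with at least 55% of replicates also reaching it, limit read from the data; inconclusive means meets just one of the two conditions; inactive means meets neither condition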;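 further: plate controls were neutral control median for no effect and positive control median for full effect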
# NIH3T3 tox = cytotoxicity in mouse NIH/3T3 fibroblasts, confirmation, cytotoxicity control for T. cruzi proliferation inhibitor project, cell-based, cherry-pick, single point; shares compounds with T cruzi growth-1; NIH/3T3 viability, CellTiter-Glo ATP luminescence, 90 h; cytotoxicity (signal decrease), % at 8.35 µM; 14% of 5,600 active;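 active means mean signal decrease across replicates above about 35% based on untreated-well scatter, with enough replicates individually passing, limit read from the data; inconclusive means no rule stated though some were filed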;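 further: 0% = median of neutral control wells and 100% = median of positive control wells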
# NIH3T3 tox 2 = NIH/3T3 fibroblast cytotoxicity, confirmation, cytotoxicity control, cell-based, cherry-pick, single point, set 2; shares compounds with T cruzi growth-1; NIH/3T3 viability, CellTiter-Glo ATP luminescence, 90 h; inhibition, % at 24.9 µM; 56% of 5,600 active; AID 651744, 2012;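 active means mean loss of cell viability signal at or above a set limit, and enough replicates individually reaching it; inconclusive means meets only the mean limit or only the replicate share; inactive means meets neither condition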;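 further: 0% = median of neutral control wells and 100% = median of positive control wells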
# * = called active by the depositor; ? = inconclusive; . = no result given; ! = repeats disagree. In the library only some 6.7% were active in any assay of this set; here they are far more common.
SMILES,Pf Dd2 inh,C diff growth,T cruzi growth-1,T cruzi growth-2,T cruzi growth-3,NIH3T3 tox,NIH3T3 tox 2
CCCNC(=O)N(C)C[C@@H]1Oc2cc(C#CCC(C)C)ccc2S(=O)(=O)N([C@H](C)CO)C[C@@H]1C,-37,-3,62,.,.,.,.
COc1cccc(NC(=O)N(C)C[C@@H]2Oc3cc(C#Cc4ccc(F)cc4)ccc3S(=O)(=O)N([C@H](C)CO)C[C@@H]2C)c1,-90*,4,117*,99*,111*,50*,38*
CCCNC(=O)[C@@H]1[C@@H](CO)[C@@H]2Cn3c(ccc(C4=CCCC4)c3=O)[C@H]1N2,3,-1,100*,-4,-19,-2,-7
C[C@@H]1CN([C@H](C)CO)C(=O)c2cc(-c3ccc(C(=O)N(C)C)cc3)cnc2O[C@@H]1CN(C)C,17,4,17,.,.,.,.
CC=Cc1ccc2n(c1=O)C[C@@H]1[C@@H](CO)[C@H](C(=O)N3CCc4ccccc4C3)[C@H]2N1CCC (mixture of isomers),-2,-1,103*,30,-13,0,10
COCC#Cc1ccc2c(c1)O[C@@H](CN(C)S(=O)(=O)c1ccc(F)cc1)[C@@H](C)CN([C@@H](C)CO)S2(=O)=O,-44,8,84,.,.,.,.
CC(C)CC#Cc1ccc2c(c1)O[C@@H](CN(C)C(=O)NC1CCCC1)[C@H](C)CN([C@@H](C)CO)S2(=O)=O,-23,-10,118*,100*,77,19,9
C[C@H](CO)N1C[C@H](C)[C@@H](CN(C)Cc2ccc3c(c2)OCO3)Oc2ccc(NS(=O)(=O)c3ccc(Cl)cc3)cc2CC1=O,-22,44,89,.,.,.,.
COCC(=O)N1[C@H](CO)[C@H]2c3ccccc3N(C(=O)c3cccnc3)C[C@H]21,2,1,16,.,.,.,.
C[C@@H]1CCCCO[C@@H](CN(C)Cc2ccc(C(=O)O)cc2)[C@@H](C)CN([C@@H](C)CO)C(=O)c2cc(NS(=O)(=O)c3ccccc3)ccc2O1,-24,.,7,.,.,.,.
C[C@@H]1CN([C@@H](C)CO)C(=O)c2cc(C#C[C@@H](C)O)cnc2O[C@@H]1CN(C)Cc1ccc(-c2ccccc2)cc1,-22,1,.,.,.,.,.
CC=Cc1ccc2n(c1=O)C[C@H]1[C@H](CO)[C@@H](C(=O)NCc3ccccc3F)N(S(C)(=O)=O)[C@@H]21 (mixture of isomers),7,-2,47,.,.,.,.
C[C@H](CO)N1C[C@H](C)[C@@H](CN(C)C(=O)Nc2cc(F)ccc2F)Oc2cc(-c3cccc(C#N)c3)ccc2S1(=O)=O,-36,.,.,.,.,.,.
CC(C)NC(=O)Nc1ccc2c(c1)C(=O)N([C@@H](C)CO)C[C@H](C)[C@@H](CN(C)C(=O)NC1CCCCC1)O2,15,7,4,.,.,.,.
COC(=O)[C@H]1[C@H](CO)[C@H]2Cn3c(ccc(-c4ccccc4F)c3=O)[C@H]2N1Cc1ccccc1,8,3,55,.,.,.,.
C[C@@H]1CN([C@H](C)CO)C(=O)c2cc(NC(=O)Cc3ccccc3)ccc2O[C@@H](C)CCCCO[C@@H]1CN(C)Cc1ccc2c(c1)OCO2,-72,1,100*,105*,37,25,102*
